# Reference: publication PMC8384837, “Expanding the binding specificity for RNA recognition by a PUF domain”
# Columns and labels:
# Assay in all cases: yeast three-hybrid, YBZ-1, SC-Leu-His + 0.5 mM 3-AT, 4 days
# Settings in all cases: tags: N-Gal4 AD-HA kept; label: inside an RPR1-promoter hybrid RNA with tandem MS2 sites; ssRNA
# PUM1 PUF domain R5-RGQ = PUM1 PUF domain R5-RGQ (Homo sapiens, UniProt Q14671 828-1176, C1007R;R1008G)
# Method in brief: (§1)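 A centromeric plasmid in strain YBZ-1 co-expressed Pumilio-1 PUF domain libraries, randomized at the three base-contacting residues of each repeat, with matching RNA elements; the strain carries a LexA–MS2 coat fusion and a HIS3 reporter. After four days on SC-Leu (input) or SC-Leu-His + 0.5 mM 3-AT (selection), the repeat regions were PCR-amplified and Illumina-sequenced. The interaction score is the log change in variant frequency from input to selection, using log2 and a pseudocount of 1 where absent.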
# PUM1 PUF domain R5-GQW = PUM1 PUF domain R5-GQW (Homo sapiens, UniProt Q14671 828-1176, C1007G;R1008Q;Q1011W)
# Method in brief: as §1
# PUM1 PUF domain R5-MYS = PUM1 PUF domain R5-MYS (Homo sapiens, UniProt Q14671 828-1176, C1007M;R1008Y;Q1011S)
# Method in brief: as §1
# PUM1 PUF domain R2-DWQ = PUM1 PUF domain R2-DWQ (Homo sapiens, UniProt Q14671 828-1176, N899D;Y900W)
# Method in brief: as §1
# PUM1 PUF domain R2-LFV = PUM1 PUF domain R2-LFV (Homo sapiens, UniProt Q14671 828-1176, N899L;Y900F;Q903V)
# Method in brief: as §1
# PUM1 PUF domain R5-RGW = PUM1 PUF domain R5-RGW (Homo sapiens, UniProt Q14671 828-1176, C1007R;R1008G;Q1011W)
# Method in brief: as §1
# PUM1 PUF domain R5-KGD = PUM1 PUF domain R5-KGD (Homo sapiens, UniProt Q14671 828-1176, C1007K;R1008G;Q1011D)
# Method in brief: as §1
# PUM1 PUF domain R7-RRK = PUM1 PUF domain R7-RRK (Homo sapiens, UniProt Q14671 828-1176, S1079R;N1080R;E1083K)
# Method in brief: as §1
# PUM1 PUF domain R2-MWR = PUM1 PUF domain R2-MWR (Homo sapiens, UniProt Q14671 828-1176, N899M;Y900W;Q903R)
# Method in brief: as §1
sequence,measurement,setting,value
GGCUAGAACUAGUGGAUCCCCCGGCGCCCGGCGGCUCGAGCCCGGGUAAGUGUUAAUAGUCUGCAUGCCGCCGGGCGCCAUGCCUGCAGGUCGACUCUAGAAAACAUG,binding signal,PUM1 PUF domain R5-RGQ,4.2 log2 enrichment (interaction score)
same,binding signal,PUM1 PUF domain R5-GQW,2.77 log2 enrichment (interaction score)
same,binding signal,PUM1 PUF domain R5-MYS,3.54 log2 enrichment (interaction score)
GGCUAGAACUAGUGGAUCCCCCGGCGCCCGGCGGCUCGAGCCCGGGUAAGUGUAAAAAGUCUGCAUGCCGCCGGGCGCCAUGCCUGCAGGUCGACUCUAGAAAACAUG,binding signal,PUM1 PUF domain R2-DWQ,7.04 log2 enrichment (interaction score)
same,binding signal,PUM1 PUF domain R2-LFV,4.38 log2 enrichment (interaction score)
GGCUAGAACUAGUGGAUCCCCCGGCGCCCGGCGGCUCGAGCCCGGGUAAGUGUCAAUAGUCUGCAUGCCGCCGGGCGCCAUGCCUGCAGGUCGACUCUAGAAAACAUG,binding signal,PUM1 PUF domain R5-RGQ,2.62 log2 enrichment (interaction score)
same,binding signal,PUM1 PUF domain R5-RGW,2.31 log2 enrichment (interaction score)
same,binding signal,PUM1 PUF domain R5-KGD,3.76 log2 enrichment (interaction score)
GGCUAGAACUAGUGGAUCCCCCGGCGCCCGGCGGCUCGAGCCCGGGUAAGUCUAAAUAGUCUGCAUGCCGCCGGGCGCCAUGCCUGCAGGUCGACUCUAGAAAACAUG,binding signal,PUM1 PUF domain R7-RRK,1.72 log2 enrichment (interaction score)
GGCUAGAACUAGUGGAUCCCCCGGCGCCCGGCGGCUCGAGCCCGGGUAAGUGUAAACAGUCUGCAUGCCGCCGGGCGCCAUGCCUGCAGGUCGACUCUAGAAAACAUG,binding signal,PUM1 PUF domain R2-MWR,5.06 log2 enrichment (interaction score)
same,binding signal,PUM1 PUF domain R2-DWQ,4.49 log2 enrichment (interaction score)
GGCUAGAACUAGUGGAUCCCCCGGCGCCCGGCGGCUCGAGCCCGGGUAAGUUUAAAUAGUCUGCAUGCCGCCGGGCGCCAUGCCUGCAGGUCGACUCUAGAAAACAUG,binding signal,PUM1 PUF domain R7-RRK,4.3 log2 enrichment (interaction score)
